Only some compounds are listed: those with a hit (about 1.2% of all), similar ones and a draw of the others.
FAS TE block: FAS thioesterase domain inhibitors, primary screen, biochemical, fluorescence intensity, uHTS; inhibition, % at 15 µM; AID 602261, 2012; 0.67% of 360,000 active; recombinant FAS-TE, OMFH fluorogenic substrate, fluorescence endpoint;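 active = compounds whose normalised, plate-corrected inhibition of enzyme fluorescence in the single-dose primary screen is 50% or more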
Furin inh: human furin inhibitors, primary screen, biochemical, fluorescence intensity; P09958; 0.061% of 220,000 active; inhibition, % at 20 µM or 30 µM; AID 463115, 2010; purified furin, fluorogenic substrate cleavage; in the data active = inhibition above about 25%
p97 inhibitor: inhibitors of human p97 ATPase, primary screen, biochemical; recombinant p97 ATPase, Kinase-Glo ATP luminescence, 3 h; Transitional endoplasmic reticulum ATPase (Homo sapiens), P55072; 0.42% of 220,000 active; inhibition, % at 8 µM; in the data active = inhibition above about 15%
PKD1 kinase inh: inhibitors of human PKD1 kinase, biochemical, fluorescence polarization; Serine/threonine-protein kinase D1 (Homo sapiens), Q15139; PKD1 kinase fluorescence polarization assay; inhibition, % (concentration not given with the values); 0.056% of 200,000 active; in the data active = inhibition above about 50%
Redox H2O2 prof: compounds producing H2O2 with reducing agent – biochemical, NIH compound library profiling, artefact control for MLSCN library redox annotation, primary screen | 0.03% of 200,000 active | DTT-dependent redox cycling H2O2, phenol red/HRP absorbance; 100% = 100 µM peroxide control, 0% = buffer | activation, % at 10 µM;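 active = activation of at least 50% relative to the plate's high and low controls in the primary single-dose screen; inactive = activation below 50%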;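 note: compound incubated with DTT at 0.8 mM final as the reducing agent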
SUMO HTRF inh: inhibitors of in vitro SUMOylation cascade, primary screen, biochemical, HTRF, uHTS; SUMO-conjugating enzyme UBC9 (Homo sapiens), P63279; HTRF SUMOylation assay, SAE1/SAE2 + UBC9; inhibition, % at 35 µM; 0.36% of 290,000 active; in the data active = inhibition above about 50%, passing the limit was not always enough
Target sequence (P63279 whole entry, looked up): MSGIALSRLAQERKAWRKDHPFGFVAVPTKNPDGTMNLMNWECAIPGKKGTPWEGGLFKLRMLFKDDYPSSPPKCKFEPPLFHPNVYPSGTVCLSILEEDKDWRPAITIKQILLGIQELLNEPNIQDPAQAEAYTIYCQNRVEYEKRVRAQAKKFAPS
FAS-TE inh conf: FAS thioesterase domain inhibitors, confirmation, biochemical, fluorescence intensity, single concentration | shares compounds with FAS TE block | AID 624325, 2012 | inhibition, % at 15 µM | 45% of 2,300 active | recombinant FAS-TE, OMFH fluorogenic substrate;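 active = compounds inhibiting the enzyme by at least 50% at 15 µM in any one of the replicates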
Hits are given with their value; i = inactive; nt = no result given; ! = repeats disagree.

SMILES | FAS TE block | Furin inh | p97 inhibitor | PKD1 kinase inh | Redox H2O2 prof | SUMO HTRF inh | FAS-TE inh conf
CSc1ccc(CN2C(=O)C(F)(F)Oc3c(C(C)=O)cccc32)cc1 | 52 | nt | nt | nt | nt | nt | 59
CCOC(=O)Cc1csc(NC(=O)c2ccc3ccccc3n2)n1 | i | nt | nt | nt | nt | i | nt
O=C1NC(=O)C(=Cc2ccccc2)N1 | i | nt | nt | nt | nt | nt | nt
COc1cc(C(=O)Oc2ccccc2/C=N/NC(=O)c2ccc(Cl)cc2)cc(OC)c1OC | 54 | i | i | i | i | i | i
CC(=O)Nc1cccc(C(=O)OC(C)C(=O)N2CCc3ccccc32)c1 (configuration not stated) | i | nt | nt | nt | nt | nt | nt
CCCCn1nnnc1C1(C)CCC(=O)N1Cc1cccnc1 (configuration not stated) | i | nt | nt | nt | nt | nt | nt
O=C(/C=C/c1ccc2c(c1)OCO2)NCCSCc1ccc(Cl)cc1Cl | i | i | i | i | i | i | nt
Cc1nn(-c2ccc([N+](=O)[O-])cc2)c2c1C(c1ccc(OC(F)F)cc1)N1C(=N2)C(=O)Nc2ccccc21 (configuration not stated) | 85.8 | i | i | i | i | i | i
CCc1nc2c(OCc3ccc(Cl)cc3Cl)cccn2c1N(C=O)Cc1ccc(OC)cc1 | 77.7 | nt | nt | nt | nt | nt | 61.7
O=C(NCCc1ccccc1)c1ccc2nc(-c3ccco3)c(-c3ccco3)nc2c1 | i | i | i | i | i | i | nt
Cc1c(S(=O)(=O)NC2CCCCC2)c(=O)n(C)c(=O)n1C | i | nt | nt | nt | nt | nt | nt
O=C(c1cccc(S(=O)(=O)NCc2ccccc2)c1)N1CCCC(C(F)(F)F)C1 (configuration not stated) | i | nt | nt | nt | nt | nt | nt
C[C@@H]1CCCCO[C@H](CN(C)C(=O)Nc2ccccc2)[C@@H](C)CN([C@H](C)CO)C(=O)c2cc(NS(=O)(=O)c3cn(C)cn3)ccc2O1 | i | nt | nt | nt | nt | nt | nt
Cc1[nH]n(-c2ccccc2)c(=O)c1N=Nc1ccc(F)cc1 | i | nt | nt | nt | nt | i | nt
COc1ccc(COC(=O)c2cc([N+](=O)[O-])ccc2N2CCOCC2)cc1F | 54 | nt | nt | nt | nt | nt | i
CCc1ccc(OCC(=O)N2c3ccccc3CCc3ccccc32)cc1 | 52 | i | i | i | i | i | i
Cc1ccc(CN2C(=O)C(Cc3ccccc3)Nc3ncnc(N4CCN(c5ccccc5)CC4)c32)cc1 (configuration not stated) | 62 | nt | nt | nt | nt | nt | i
CC(OC(=O)c1cccc([N+](=O)[O-])c1)C(=O)N1CCc2ccccc21 (configuration not stated) | 77 | nt | nt | nt | nt | nt | 59
CCn1c2ccccc2c2cc(NC(=O)c3cccc([N+](=O)[O-])c3)ccc21 | i | nt | nt | nt | nt | nt | nt
O=C(ONC(=O)C1C2C=CC(C2)C1C(=O)NOC(=O)c1ccccc1)c1ccccc1 (configuration not stated) | i | nt | nt | nt | nt | nt | nt
COc1ccc(S(=O)(=O)N2CCOCC2)cc1C(=O)N1CCCC1 | i | nt | nt | nt | nt | i | nt
NC(=O)[C@H]1CC2(CC(c3cccc(NC(=O)COc4ccc(Cl)cc4)c3)=NO2)CN1C(=O)C(c1ccccc1)c1ccccc1 (some centres not stated) | 73 | i | nt | nt | nt | i | i
COc1ccc(Br)cc1CN(C)C(C)C(=O)Nc1cc([N+](=O)[O-])ccc1OC (configuration not stated) | 54.3 | i | i | i | i | i | i
O=C(Nc1ncc2c(n1)-c1ccccc1OC2)c1cccc([N+](=O)[O-])c1 | 54.7 | i | i | i | i | i | 64.2
Cc1ccc(-c2nnc(SCC(=O)N/N=C/c3c(C)nn(-c4ccccc4)c3C)n2-c2ccc(C)cc2)cc1 | 62 | i | i | i | i | i | i
SMILES | FAS TE block | Furin inh | p97 inhibitor | PKD1 kinase inh | Redox H2O2 prof | SUMO HTRF inh | FAS-TE inh conf
O=C(COc1ccc(Cl)cc1)Nc1ccc(C(=O)O)cc1NC(=O)COc1ccc(Cl)cc1 | 51 | nt | nt | nt | nt | i | 66
COc1ccc(C2CC(c3ccccc3)=NN2C(=O)COC(=O)c2cccc(S(=O)(=O)N(C)C)c2)cc1 (configuration not stated) | 71.8 | i | i | i | i | i | i
CCOC(=O)[C@]12Cc3c(cc(OC)c(OC)c3OC)[C@H]1N(C1CCCCC1)C(=O)c1cc(OC)ccc12 | 50 | nt | nt | nt | nt | nt | i
COc1cc2c(cc1NC(=O)CSc1nnc(Cc3cccs3)n1Cc1ccco1)oc1ccccc12 | i | i | i | i | i | i | nt
CCN(CC)S(=O)(=O)c1ccc(N2CCOCC2)c(NC(=O)C(=O)c2c(-c3ccccc3)cc3ccccn23)c1 | 54 | i | i | i | i | i | i
Cn1c(=O)c([N+](=O)[O-])c(N2CCN(Cc3ccc4c(c3)OCO4)CC2)c2ccccc21 | 86.1 | i | i | nt | nt | i | 53.8
COc1cc(Cl)ccc1OC1(C)CCN(Cc2cccc(OC)c2OC)C1 (configuration not stated) | i | nt | nt | nt | nt | nt | nt
C/C(=N\NC(=O)c1nnn(-c2nonc2N)c1CN1CCCCC1)c1ccccc1O | i | nt | nt | nt | nt | i | nt
Cc1cccc(C)c1Cn1c(C)c(C(=O)NCc2ccc([N+](=O)[O-])cc2)sc1=O | 60.9 | nt | nt | nt | nt | nt | 62.2
CN1C(=O)/C(=C\c2cc(N=Nc3ccccc3)ccc2O)SC1=S | 66 | i | i | i | i | i | 38
C(=N\Nc1nc2ccccc2[nH]1)/c1ccccc1 | i | i | i | i | i | i | nt
Cc1ccc2nc3n(c(=O)c2c1)-c1cc2ccccc2cc1C(=O)NC3Cc1ccccc1 (configuration not stated) | 91 | nt | nt | nt | nt | nt | i
O=C(/C=C/c1cccc([N+](=O)[O-])c1)NCc1ccc2c(c1)OCO2 | 68 | i | i | i | i | i | 82
CCNC(=O)C1(C)CCN(C(=O)c2cccnc2SC)C1 (configuration not stated) | i | nt | nt | nt | nt | nt | nt
CCC(=O)Nc1cccc(-c2cnc3ccccc3n2)c1 | i | i | i | i | i | i | nt
O=C(NCc1ccc2c(c1)OCO2)c1cc([N+](=O)[O-])ccc1N1CCCCC1 | 64 | i | i | i | i | i | 54
OC(Cc1cccc(Br)c1)c1ncc(-c2ccccc2C(F)(F)F)[nH]1 (configuration not stated) | i | nt | nt | nt | nt | nt | nt
Cc1ccc(N2CC(C)Cn3c2nc2c3c(=O)n(CC(=O)OCc3ccccc3)c(=O)n2C)cc1C (configuration not stated) | 53.9 | i | i | i | i | i | i
COc1ccc(C2CC(c3ccccc3)=NN2C(=O)COC(=O)c2cccc(S(=O)(=O)N3CCOCC3)c2)cc1 (configuration not stated) | 69.6 | i | i | i | i | i | i

Source: PubChem BioAssay (several laboratories)
